Results with a measured potency or affinity are listed apart. The source made the active and inactive calls. The rule behind the calls is not given here.

The target of this experiment is Kelch-like ECH-associated protein 1 (Homo sapiens) + Nuclear factor erythroid 2-related factor 2 (Homo sapiens) (UniProt Q14145+Q16236). Description: disruptors of Keap1 binding to Nrf2 peptide – biochemical, fluorescence polarization, cherry-picked samples, dose response (AID 588683).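 Note: Kelch domain of Keap1 binding a fluorescein-labelled 9mer Nrf2 peptide; more negative means stronger inhibition of peptide binding.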 The following applies: plate reader; series mostly up to 26 µM. In general terms: Polarisation of emitted light reports the rotation of a fluorescent probe.
Chain of Kelch-like ECH-associated protein 1 (Homo sapiens) + Nuclear factor erythroid 2-related factor 2 (Homo sapiens) (Q14145 whole entry, looked up, the tested form may be a part): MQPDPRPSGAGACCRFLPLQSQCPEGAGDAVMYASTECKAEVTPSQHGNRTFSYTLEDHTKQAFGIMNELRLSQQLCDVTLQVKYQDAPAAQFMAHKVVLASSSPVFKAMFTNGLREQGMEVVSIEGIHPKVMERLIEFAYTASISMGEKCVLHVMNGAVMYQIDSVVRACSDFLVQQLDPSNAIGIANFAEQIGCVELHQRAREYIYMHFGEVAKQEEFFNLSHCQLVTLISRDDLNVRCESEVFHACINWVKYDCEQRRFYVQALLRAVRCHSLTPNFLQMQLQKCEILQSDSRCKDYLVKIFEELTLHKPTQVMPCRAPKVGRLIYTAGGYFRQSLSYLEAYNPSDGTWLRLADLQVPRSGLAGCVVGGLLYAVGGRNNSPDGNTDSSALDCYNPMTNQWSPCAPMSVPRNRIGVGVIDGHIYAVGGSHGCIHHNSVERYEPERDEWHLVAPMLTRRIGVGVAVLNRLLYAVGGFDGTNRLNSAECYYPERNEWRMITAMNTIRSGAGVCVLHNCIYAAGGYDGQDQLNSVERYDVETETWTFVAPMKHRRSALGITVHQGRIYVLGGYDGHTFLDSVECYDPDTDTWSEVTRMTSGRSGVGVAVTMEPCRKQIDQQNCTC
Chain of Kelch-like ECH-associated protein 1 (Homo sapiens) + Nuclear factor erythroid 2-related factor 2 (Homo sapiens) (Q16236 whole entry, looked up, the tested form may be a part): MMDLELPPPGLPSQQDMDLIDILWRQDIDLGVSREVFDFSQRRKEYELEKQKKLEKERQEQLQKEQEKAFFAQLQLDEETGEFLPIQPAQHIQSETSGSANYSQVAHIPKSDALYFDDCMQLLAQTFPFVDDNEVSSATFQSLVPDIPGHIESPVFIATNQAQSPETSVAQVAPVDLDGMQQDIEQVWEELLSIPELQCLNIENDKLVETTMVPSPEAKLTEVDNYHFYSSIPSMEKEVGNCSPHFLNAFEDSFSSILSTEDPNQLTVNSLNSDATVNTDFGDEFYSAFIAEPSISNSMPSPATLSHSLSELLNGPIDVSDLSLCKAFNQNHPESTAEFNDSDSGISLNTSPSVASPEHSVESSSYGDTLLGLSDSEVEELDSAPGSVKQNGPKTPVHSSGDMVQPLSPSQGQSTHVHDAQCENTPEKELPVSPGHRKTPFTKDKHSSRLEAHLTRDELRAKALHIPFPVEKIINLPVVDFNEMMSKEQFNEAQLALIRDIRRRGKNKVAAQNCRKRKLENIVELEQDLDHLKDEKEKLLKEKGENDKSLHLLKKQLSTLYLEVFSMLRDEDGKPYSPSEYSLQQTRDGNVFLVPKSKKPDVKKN
Regarding `Oc1[nH]c2ccccc2c1N=Nc1ccccc1`, the result was inactive. Consider `O=C(CCCN1C(=O)/C(=C\c2ccco2)SC1=S)Nc1ccc(O)cc1C(=O)O`, for which the outcome was inactive. In the case of `C=CCOc1ccc(CNc2ccc(NC(=O)CC(C)C)cc2)cc1OC` it was “inactive”.

Consider `CCOc1cccc(C2C(C(=O)c3ccc(C)o3)=C(O)C(=O)N2c2nccs2)c1` (stereo not drawn), for which the result was inactive. In the case of `O=C(NCc1cccc(F)c1)c1cccc2c1C(=O)c1ccc(N3CCCC3)cc1S2(=O)=O`, the outcome was inactive. As to `Cc1ccc(S(=O)(=O)N2CCCCC2)cc1NC(=O)c1ccccc1Cl`, the result was inactive.

Turning to `COc1ccc(-c2cc(C(F)(F)F)c3c(N)c(C(=O)NCCSC)sc3n2)cc1`, the result was inactive. For the compound `Cc1ccc2cc(CN(CCCO)S(=O)(=O)c3cccc4nsnc34)c(=O)[nH]c2c1C`, the outcome was inactive.

`COc1ccc2c(c1)c1nc3ccccc3nc1n2CC(=O)OC(C)C`: the result was inactive.

Consider `NC(=O)COc1ccc(NC(=O)CC23CC4CC(CC(C4)C2)C3)cc1`, for which the outcome was inactive. In the case of `CC1CCN(c2ccc3c(c2)S(=O)(=O)c2ccccc2C3=O)CC1` it was “inactive”; in that of `CN(CC(=O)Nc1cc(C(F)(F)F)ccc1-n1cncn1)Cc1ccccc1N1CCOCC1`, “inactive”. Take `CNC(=S)Nc1cccc(C(=O)OC)c1`: the outcome was inactive. Turning to `Cc1cnc(NC(=O)Cc2ccc(S(=O)(=O)N3CCOCC3)s2)s1`, the outcome was inactive. On to `CN1C(=O)c2cccc3c(S(N)(=O)=O)ccc1c23`, for which the result was inactive.

Take `CCN1CC=C2C(C#N)=C(N)C(C#N)(C#N)C(CCc3ccccc3)C2C1` (stereo not drawn): the result was inactive. `Cc1cc(=O)c2c([nH]1)c(C)cc1[nH]c(C)c(C)c12`: the outcome was inactive.

`N#Cc1c(SCC(=O)Nc2nncs2)sc2c(O)cc(=O)[nH]c12`: the outcome was inactive. For `CN(C)c1ccc2cc(S(=O)(=O)O)cc(O)c2c1`, the outcome was inactive. Regarding `COC(=O)c1ccc(OC(=O)CN2C(=O)c3ccccc3C2=O)cc1`, the outcome was inactive. Consider `O=[N+]([O-])c1cc(C(F)(F)F)ccc1NC1CCN(Cc2ccccc2)CC1`, for which the outcome was inactive. Regarding `Cc1cc(C)c2nc3sc(C(=O)N4CCOCC4)c(N)c3cc2c1`, the outcome was inactive. In the case of `CCC(C(=O)NC1C(=O)N2C(C(=O)O)=C(CSc3nnc(C)s3)CSC12)c1ccccc1` (stereo not drawn) it was “inactive”; in that of `CCn1nnnc1SCC(=O)N(C)C1CCS(=O)(=O)C1` (stereo not drawn), “inactive”; in that of `Cc1ccc(NC(=S)NCc2ccc(F)cc2)c(C)c1`, “inactive”. `Cc1nnsc1C(=O)N1CCN(c2ccc(F)cc2)CC1`: the outcome was inactive. With `Cc1ccccc1OCCC(=O)Nc1cc(S(=O)(=O)N2CCCCC2)ccc1N1CCN(C)CC1`, the outcome was inactive. On to `O=C(NNS(=O)(=O)c1ccc(F)cc1)c1ccc(O)cc1`, for which the outcome was inactive. Turning to `Cc1ccc2oc(=O)c3cnn(CC(=O)NCCC(C)C)c3c2c1`, the result was inactive. In the case of `O=C(CN1CCN(C(=O)CNC(=O)c2ccc3c(c2)OCO3)CC1)Nc1ccc(F)cc1` it was “inactive”; in that of `Cc1cc(C)c2c(SC(C)C)nc(N)nc2n1`, “inactive”; in that of `Fc1ccc(C2=CC(c3ccco3)n3ncnc3N2)cc1` (stereo not drawn), “inactive”. In the case of `CCOc1ccccc1C=C1SC(=S)NC1=O` it was “inactive”; in that of `CCCCCCOC(=O)C(C#N)c1nc2ccccc2nc1N1CCOCC1` (stereo not drawn), “inactive”; in that of `CC(OC(=O)c1ccc([N+](=O)[O-])o1)C(=O)NC1CCCCC1C` (stereo not drawn), “inactive”. As to `COc1ccc(/C=N/N=C2/CC(C)(C)Cc3n[nH]c(=O)cc32)cc1`, the outcome was inactive. In the case of `CCOC(=O)c1c(C)[nH]c(C(=O)COC(=O)c2cccnc2Cl)c1C` it was “inactive”. `O=C1c2ccccc2-c2onc3ccc(Oc4ccccc4)c1c23`: the result was inactive.

The values are drawn from PubChem BioAssay AID588683 (Broad Institute, 2011).
